Screening data (PubChem)
IL1B secr inh – inflammasome signaling inhibition, IL-1 beta readout; THP-1 LPS/ATP IL-1B secretion, AlphaLISA, 16 h; hits give low values; activity change, % at 57.5 µM; hit rate 4.7% among 360,000; in the data active = activity change below about -50%; inconclusive = mostly about -30% to -49%
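Secreted IL-1B measured by AlphaLISA bead assay after 16 h compound exposure of THP-1 cells; compounds (final up to 57.5 uM) added 1 h before LPS (250 ng/mL) and ATP (1.25 mM) stimulation; lower signal means less secretion.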
TDP1 cell noCPT – qHTS for Inhibitors of human tyrosyl-DNA phosphodiesterase 1 (TDP1): qHTS in cells in absence of CPT; Potency, µM (top dose mostly 46.2 µM), for inactives: at the highest dose activity change, negative = growth inhibition, most hits filed as inhibitors; DT40 Tdp1-/- hTDP1 cells, no CPT, ATP luminescence, 48 h; hit rate 15% among 420,000; also: potency is read from the fitted curve at half-maximal effect; nearly all actives have a fitted effect of over 55% in size
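A cellular qHTS used chicken DT40 cells lacking endogenous Tdp1 but carrying stably transfected human TDP1. Compounds were applied without camptothecin, and cell growth kinetics were judged by ATP-dependent luminescence after ≥48 hr.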
TDP1 cell CPT – DT40-hTDP1 cell growth loss with CPT. chicken DT40 Tdp1-/-;hTDP1 cells + 20 nM CPT, ATP luminescence, 48 h. Potency, µM (titrated, usually from 46.2 µM), without a hit: at the top dose activity change, negative = growth inhibition, actives largely listed as inhibitors. hit rate 12% among 420,000; also: potency is read from the fitted curve at half-maximal effect; nearly all actives have a fitted effect of over 55% in size
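Chicken DT40 Tdp1-/- cells complemented with human TDP1, 400 cells/well, exposed to compounds plus 20 nM camptothecin for at least 48 h at 37 C; viability read as ATP content by CellTiter-Glo luminescence.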
HT1080 IDH1KD tx – toxicity to HT-1080 IDH1 knockdown cells (counter line) | AID 686971 | hit rate 2% among 360,000 | Potency, µM (titrated, usually from 46.1 µM), without a hit: top-dose activity, negative = toxicity, hits mostly cytotoxic | HT-1080 IDH1 knockdown viability, ATP luminescence, 48 h;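 also: potency is read from the fitted curve at half-maximal effect; 0% = DMSO wells and -100% = cell-free medium wells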
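Using the IDH1-knockdown HT-1080 line run in the same batch and compound series as the NT line, viability after 48 h at 37 °C was determined by CellTiter-Glo luminescence and expressed as % activity.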
HT1080NT lethal – kills 2HG-producing HT-1080-NT fibrosarcoma cells. HT-1080-NT fibrosarcoma viability, CellTiter-Glo ATP luminescence, 48 h. Potency, µM (highest dose often 46.1 µM), for the others: at the highest dose activity, negative = less viability, actives largely listed as cytotoxic. hit rate 1.6% among 360,000. AID 686970;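 also: NT is the 2HG producing partner of a matched IDH1 knockdown line; potency is read from the fitted curve at half-maximal effect; 0% = DMSO-treated cells and -100% = media-only wells without cells; nearly all actives have a fitted effect of over 55% in size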
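Fibrosarcoma NT cells, 750 per well in 5% FBS RPMI, were exposed to compound for 48 hours. Viability: CellTiter-Glo luminescence.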
ELG1 repair inh – blocks ELG1-dependent DNA repair in HEK293T cells; HEK293T ELG1-luciferase reporter, luminescence, 16 h; DNA damage induced by 5-fluorouridine; Potency, µM (doses to about 46.1 µM), for inactives: top-dose activity change, negative = inhibition, usual class: inhibitors; hit rate 2.3% among 330,000; AID 504467; also: potency is read from the fitted curve at half-maximal effect; nearly all actives have a fitted effect of over 55% in size
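Luminescence from the luciferase reporter, measured 30 min after ONE-Glo reagent at room temperature, was the read-out. Beforehand, 2,000 cells per well were exposed for 16 hr at 37 °C to 5-fluorouridine together with compound or vehicle.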
The depositor's hits bear a star; i = inactive; u = inconclusive; x = not tested or not shown; ! = not confirmed by another sample; [ ] = remark or other dose. Hits are enriched below; roughly 19% of the tested compounds scored in any of these assays. Unless noted, calls follow the shape of the dose curve; as a rule, active = well fitted curve in the direction sought with a large enough effect; inconclusive = small, poorly fitted or top-dose-only effect, or another doubt; inactive = no such curve, though single readings can be large; an effect the other way counts as inactive or inconclusive. Unless noted, % is scaled to controls: 0 for no effect and ±100 for the full control effect.

SMILES | IL1B secr inh | TDP1 cell noCPT | TDP1 cell CPT | HT1080 IDH1KD tx | HT1080NT lethal | ELG1 repair inh
O=c1[nH]c(C2CCN(S(=O)(=O)Cc3ccccc3)CC2)nc2c1nnn2Cc1ccccc1Cl | 23.7 | u | u | -7.0% | -14.3% | 25.9µM*
O=[N+]([O-])c1ccc(N2CCN(c3ccccc3O)CC2)c(Cl)c1 | u | 23.1µM* | 20.6µM* | -25.5% | -20.0% | u
CC(=O)c1ccc(OCc2cccc(C(F)(F)F)c2)cc1O | -19.5 | -25.7% | -0.7% | 17.2% | 12.3% | 18.8%
O=C(Nc1ccc(OCC(=O)N2CCC(Cc3ccccc3)CC2)cc1)c1ccco1 | u | 29.1µM* | 20.6µM* | 10.0% | 1.7% | u
COC(=O)c1c(NC(=O)C(=O)N2CCOCC2)sc2c1CCCC2 | -27.1 | 3.0% | -18.5% | -2.8% | -6.3% | -5.1%
COc1ccc(-c2nc3ncccn3c2Nc2ccccc2)cc1 | -21.2 | u | -1.9% | -0.5% | 0.0% | -19.3%
Cc1ccc2c(c1)[nH]c1c(N3CCN(Cc4ccccc4)CC3)ncnc12 | -98.0* | 4.61µM* | 5.8µM* | u | u | 18.4µM*
CC(CCC(=O)O)C1CCC2C3CC(O)[C@@H]4CC(O)CC[C@]4(C)C3CC[C@@]12C (stereo partly drawn) | x | -9.2% | 4.1% | x | x | x
CCC(C(=O)NC1CCCC1)N(C(=O)Cn1nnc(-c2ccc(C)cc2)n1)C1CCCC1 (stereo not drawn) | -54.3* | 18.4µM* | 25.9µM* | 17.2% | 8.7% | x
O=C(NCc1cccc(Br)c1)C1CC(c2ccccc2C(F)(F)F)=NO1 (stereo not drawn) | -4.8 | 18.4µM* | u | u | u | -0.8%
COc1ccccc1N=c1oc2cc(O)ccc2cc1C(N)=O | u | u | u | u | 23.1µM* | u
CC(=O)c1ccc(N2CCN(S(=O)(=O)c3ccc4c(c3)CC(C)N4C(=O)C3CCC3)CC2)cc1 (stereo not drawn) | x | 5.8µM* | 7.31µM* | x | x | x
CCCCn1c(N)c(N(C(=O)CSc2nnc(C)n2-c2ccccc2)C2CCCC2)c(=O)[nH]c1=O | 43.9 | 13.9% | -10.0% | -3.0% | -0.8% | 26.0%
Cc1ccc2oc(-c3cccc(NC(=O)COc4ccc(Cl)cc4C)c3C)nc2c1 | x | -19.2% | -0.4% | x | x | x
COc1cccc(CNC(=O)C2CCCN(c3nn4cc(-c5ccc(C)cc5)nc4s3)C2)c1 (stereo not drawn) | x | 14.6µM* | 20.6µM* | x | x | x
COc1ccc(OCC(O)CNC(=O)c2cccs2)cc1 (stereo not drawn) | 11.4 | 3.4% | 2.1% | 16.5% | 26.4% | -15.4%
CN(C(=O)CO)c1c(I)c(C(=O)NCC(O)CO)c(I)c(C(=O)NCC(O)CO)c1I (stereo not drawn) | x | -3.9% | 1.3% | x | x | x
C=C(C)CN=C1NN=C(c2cc(C)n(-c3ccc(C)cc3)c2C)CS1 | 20.9 | 11.6µM* | 14.6µM* | -25.4% | -9.6% | -7.9%
CCn1c(=O)c2sccc2n2c(CCCC(=O)NCc3cccnc3)nnc12 | -13.6 | 0.5% | 19.9% | 6.6% | 6.8% | 0.2%
CCCCC/C=C\C\C=C/C=C/C=C/[C@@H](SCC(NC(C)=O)C(=O)O)[C@@H](O)CCCC(=O)O (stereo partly drawn) | x | -0.2%[0.628 µM] | -26.1%[0.628 µM] | x | x | x
O=C(NC1CCCC1)C(c1ccsc1)N(Cc1ccccc1)C(=O)Cc1cccs1 (stereo not drawn) | -22.3 | 13µM* | 18.4µM* | -13.6% | 2.8% | -7.9%
O=C1NC(c2ccc(-c3ccccc3[N+](=O)[O-])o2)C(C(=O)c2ccc(F)cc2)C(O)(C(F)(F)F)N1 (stereo not drawn) | 0.0 | u | u | u | -29.9% | -12.7%
COc1cccc(/C=N/NC(=O)CCc2c(C)n[nH]c2C)c1O | 67.5 | u | u | u | -21.6% | u
Cc1ccccc1-c1cc2nc(NCc3ccccc3F)n(C)c(=O)c2s1 | u | 6.51µM* | 7.31µM* | u | u | x
Cn1cnc(C(=O)NC2CCN(C(=O)OC(C)(C)C)CC2)c1C(=O)NC1CCN(C(=O)OC(C)(C)C)CC1 | 16.8 | 3.4% | 3.4% | 6.0% | 15.1% | 10.3µM*
SMILES | IL1B secr inh | TDP1 cell noCPT | TDP1 cell CPT | HT1080 IDH1KD tx | HT1080NT lethal | ELG1 repair inh
CCCN(CCC)CCCNC(=O)Cn1cnc2onc(-c3ccc(F)cc3)c2c1=O | x | -24.6% | -14.4% | x | x | x
CCC1CCc2sc(C(=O)NCC(c3ccc(OC)cc3)N3CCCC3)cc2C1 (stereo not drawn) | u | 23.1µM* | u | u | u | 0.0%
C=CCc1cccc(/C=N/NC(=O)CCCNc2ccc(C)cc2)c1O | 37.0 | 20.6µM* | -87.7% | u | u | u
CCCCCCN(C(=O)CCCCCN1C(=O)NC(c2ccc(C3CCCCC3)cc2)C(C(=O)OCc2ccccc2)=C1C)C(C(=O)NCCCC)c1ccc(OCC(=O)OC)c(C(=O)OC)c1 (stereo not drawn) | x | x | x | x | x | -17.6%
COC(=O)CN(C)C(=O)c1ccc(OC2CCN(S(=O)(=O)N(C)C)CC2)cc1 | 10.8 | -1.7% | -1.1% | -1.6% | -4.5% | u
CCCCc1ccc(Nc2nc(CCC)cc(=O)[nH]2)cc1 | -104.7* | 16.4µM* | u | u | 20.6µM* | u
CNc1nc(-c2ccccc2C(F)(F)F)nc2ccccc12 | x | -4.9% | u | x | x | x
